Assay [1] is described as follows: inhibitors of TNFa-induced NFkB p65 translocation, primary screen, imaging, HUVEC, MLSMR starter and 10KST1 sets (AID 438;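 active means inhibition above 20% together with a positive visual image hit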;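 further: compound added about 3h40 before a 20 min TNFalpha stimulation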;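 on inhibition: signal is the nuclear over cytoplasmic p65 intensity ratio per well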). The conditions noted are these: HUVEC TNFa-induced p65 nuclear translocation; cell count: measured here: nuclei count (cytotoxicity indicator), at 2.08 µM; inhibition: at 2 µM, stronger effect = higher value, 0% TNFa-plus-vehicle, 100% no-TNFa wells.
The nature of assay [2]: reduction of polyQ htt aggregates in cells – imaging, exon1htt(103Q)mCFP cells, high-content imaging, primary screen (AID 483;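 active means visual image review flags a hit and inhibition of aggregation exceeds 20%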;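 further: compound exposure lasted 3 days before fixation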;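 on nuclei count: percent of the per-plate median nuclei count of sample wells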). The conditions noted are these: exon1htt(103Q)mCFP cell line, aggregate imaging, at 2 µM; inhibition of aggregation: stronger effect = higher value; nuclei count: measured here: cell count, toxicity.
Assay [3] is described as follows: endothelial E-selectin expression blockers – imaging, HUVEC, immunofluorescence, MLSMR starter and 10KST1 sets, primary screen (AID 487;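 active means visually confirmed hit in the image check and inhibition above 20%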;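 on inhibition: signal is fraction of cell area covered by stained E-selectin grains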;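 on nuclei count: 100% = median nuclei count of all wells on the same plate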). The conditions noted are these: HUVEC TNFalpha-induced E-selectin immunofluorescence imaging, at 2 µM; inhibition: stronger effect = higher value; nuclei count: measured here: cell number, toxicity.
Assay [4] deals with Voltage-gated potassium channel subunit beta-2 (Rattus norvegicus) (UniProt P62483). The assay is described as follows: inhibitors of rat Kvbeta2 reductase activity – biochemical, NADPH fluorescence, primary screen (AID 622;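 active means fluorescence slope higher than the sample average by over 3 SD, cut at about -0.22 in these data, passing the limit was not always enough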;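 further: slope of raw intensity against log time taken from 70 to 1610 s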). The conditions noted are these: recombinant KvBeta, 4-cyanobenzaldehyde reduction, at 10 µM, stronger effect = higher value.
Assay [5] shares this target. The assay is described as follows: enhancers of rat Kvbeta2 NADPH turnover – biochemical, NADPH fluorescence, primary screen (AID 623;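 active means NADPH fluorescence slope more negative than the mean of all samples by about 3 SD, 99.7% confidence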;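 further: fluorescence intensity change per second fitted from 20 to 320 s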). The conditions noted are these: Recombinant KvBeta, NADPH fluorescence decrease slope, 10 min; at 10 µM; stronger effect = lower value.
Assay [6] concerns the target Alpha-2C adrenergic receptor (Homo sapiens) (UniProt P18825). Nature of the assay: compounds altering alpha2C-coupled GIRK flux – cell-based, HEK293 alpha2C/GIRK1/2, thallium flux, primary screen (AID 624;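 active means fluorescence slope after compound addition differing from the mean of all screened samples at 99.7% confidence, in either direction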;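 further: slope of fluorescence ratio to pre-addition baseline per second over 15 to 24 s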). The conditions noted are these: thallium flux BTC fluorescence, at 10 µM, actives lie on both sides.
Assay [7] in a line: blockers of RIG-like receptor reporter activation – cell-based, Sendai virus stimulus, luciferase, 10K MLSCN set, TLR/RLR signaling modifier project, primary screen (AID 602276;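 active means inhibition at or above 50% at 10 µM; inactive means inhibition below 50%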;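 further: firefly luciferase from ISG56 promoter only with Renilla not read in this screen; 0% = Sendai virus plus DMSO and 100% = medium plus DMSO without virus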). The conditions noted are these: HEK293 RL24 IRF3 luciferase reporter, at 10 µM, stronger effect = higher value. For orientation: In a reporter assay the amount or activity of a reporter protein is the signal.
A short description of assay [8]: TLR3 IRF3 reporter activation blockers – cell-based, poly I:C stimulus, luciferase, 10K MLSCN set, primary screen (AID 602277). The conditions noted are these: HEK293-TLR3 RL24 IRF3 luciferase reporter, at 10 µM, stronger effect = higher value.

The structures appear in SMILES notation. Calls of active or inactive are those of the source.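 How the source made its calls, unless noted: active means inhibition of the reporter signal at or above 50%; inactive means inhibition below 50%.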

The results in this text go back to PubChem BioAssay.

The inhibition is the drop in the measured response relative to a control, in per cent.

Chain of Alpha-2C adrenergic receptor (Homo sapiens) (P18825 whole entry, looked up): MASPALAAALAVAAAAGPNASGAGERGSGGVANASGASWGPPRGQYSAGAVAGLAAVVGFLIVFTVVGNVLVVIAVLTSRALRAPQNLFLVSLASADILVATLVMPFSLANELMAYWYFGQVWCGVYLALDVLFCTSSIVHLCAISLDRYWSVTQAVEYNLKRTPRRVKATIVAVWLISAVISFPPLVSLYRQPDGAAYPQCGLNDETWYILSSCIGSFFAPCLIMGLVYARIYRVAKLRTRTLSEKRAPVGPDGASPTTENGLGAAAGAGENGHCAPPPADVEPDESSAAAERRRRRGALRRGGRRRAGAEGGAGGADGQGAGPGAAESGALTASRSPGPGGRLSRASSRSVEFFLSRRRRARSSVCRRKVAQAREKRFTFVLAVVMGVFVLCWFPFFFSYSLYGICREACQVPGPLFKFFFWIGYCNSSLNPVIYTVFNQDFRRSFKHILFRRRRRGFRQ
Chain of Voltage-gated potassium channel subunit beta-2 (Rattus norvegicus) (P62483 whole entry, looked up): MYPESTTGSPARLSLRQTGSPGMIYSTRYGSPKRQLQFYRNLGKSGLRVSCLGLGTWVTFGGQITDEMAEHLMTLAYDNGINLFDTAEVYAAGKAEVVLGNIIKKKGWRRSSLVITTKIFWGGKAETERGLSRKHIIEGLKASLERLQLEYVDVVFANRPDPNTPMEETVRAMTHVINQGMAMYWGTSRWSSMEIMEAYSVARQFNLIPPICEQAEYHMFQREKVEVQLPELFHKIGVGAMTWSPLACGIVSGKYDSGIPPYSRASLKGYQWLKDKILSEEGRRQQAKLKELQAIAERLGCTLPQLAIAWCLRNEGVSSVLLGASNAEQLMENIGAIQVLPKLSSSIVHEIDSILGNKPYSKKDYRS

`CC(=O)Nc1ccc(S(=O)(=O)CCC#N)cc1`: in assay [1], the cell count is 424. In addition, the inhibition in assay [1] was 7.2% (inactive); in assay [3] it was -113% (inactive); in assay [7], 11.9% (inactive); in assay [8], 20% (inactive). In assay [2], the inhibition of aggregation was 2.2% (inactive). In addition, the nuclei count in assay [2] stood at 90.4%; in assay [3], 107%. Further, the fluorescence slope in assay [4] was -0.482 (inactive). Also, in assay [5], the NADPH fluorescence slope was -3.9e-05 (inactive). For the same molecule, the slope in assay [6] is 0.00638 (inactive).

Consider `Cc1nc(SCC(=O)Nc2cc(C)on2)c2c3c(sc2n1)CCCC3`, for which the cell count in assay [1] is 461. Moreover, the inhibition in assay [1] was 2.5% (inactive); in assay [3] it was -33.9% (inactive); in assay [7], 6.61% (inactive); in assay [8], 11.9% (inactive). Moreover, in assay [2], the inhibition of aggregation was -13.2% (inactive). Further, the nuclei count in assay [2] worked out at 93.7%; in assay [3], 110%. Further, the fluorescence slope in assay [4] was -0.579 (inactive). In addition, the NADPH fluorescence slope in assay [5] was -5.9e-05 (inactive). Moreover, the slope in assay [6] was 0.00594 (inactive).

Take `Cc1cc(=O)oc2cc(OCC#N)ccc12`: the cell count in assay [1] came out at 823. Further, the inhibition is -2.9% (inactive) in assay [1], -66.4% (inactive) in assay [3], 8.92% (inactive) in assay [7] and 27.1% (inactive) in assay [8]. Moreover, in assay [2], the inhibition of aggregation was -19.8% (inactive). For the same molecule, the nuclei count in assay [2] stood at 95.4%; in assay [3], 128%. Further, the fluorescence slope in assay [4] is -0.521 (inactive). Further, in assay [5], the NADPH fluorescence slope is -3.5e-05 (inactive). Also, the slope in assay [6] was 0.0067 (inactive).

For `CC(C)c1ccc(-c2nc(N3CCOCC3)[nH]c(=O)c2C#N)cc1`, the cell count in assay [1] was found to be 321. Further, the inhibition in assay [1] was -8.9% (inactive); in assay [3], -32.8% (inactive); in assay [7], 13.1% (inactive); in assay [8], 13.1% (inactive). Besides, the inhibition of aggregation in assay [2] was -12% (inactive). Further, the figures for the nuclei count in assay [2] and in assay [3] were 95.4% and 114%, respectively. In addition, the fluorescence slope in assay [4] was -0.405 (inactive). Further, the NADPH fluorescence slope in assay [5] was -2e-05 (inactive). In addition, in assay [6], the slope was 0.00599 (inactive).

As for `C/C(=N\O)C(=O)C(CN1CCCCC1)CN1CCCCC1`, in assay [1], the cell count came out at 386. Further, the inhibition in assay [1] was 0.5% (inactive); in assay [3], -144% (inactive); in assay [7], -5.16% (inactive); in assay [8] it was 25.3% (inactive). Also, the inhibition of aggregation in assay [2] was -0.1% (inactive). In addition, the results for the nuclei count in assay [2] and in assay [3] were 89.2% and 98.1%, respectively. Also, the fluorescence slope in assay [4] is -0.437 (inactive). Moreover, in assay [5], the NADPH fluorescence slope is 1.9e-05 (inactive). Further, the slope in assay [6] is 0.00389 (inactive).

With `O=c1c(CN2CCN(Cc3ccccc3)CC2)coc2ccc(Cl)cc12`, the cell count in assay [1] was 463. Further, the inhibition in assay [1] is -1.6% (inactive); in assay [3], -69.1% (inactive); in assay [7], -2.78% (inactive); in assay [8] it was 4.22% (inactive). Also, the inhibition of aggregation in assay [2] is -1.1% (inactive). Moreover, the nuclei count in assay [2] was determined as 113%; in assay [3], 125%. Also, in assay [4], the fluorescence slope is -0.41 (inactive). The NADPH fluorescence slope in assay [5] is -0.000112 (inactive). Also, in assay [6], the slope is 0.00599 (inactive).

As to `CC(C)n1c(CN2CCN(C)CC2)nc2c1c(=O)n(C)c(=O)n2C`, in assay [1], the cell count turned out to be 600. Moreover, the inhibition is -5.3% (inactive) in assay [1], -24.8% (inactive) in assay [3], 22.2% (inactive) in assay [7] and 22.9% (inactive) in assay [8]. In addition, the inhibition of aggregation in assay [2] was 0.5% (inactive). Further, the nuclei count in assay [2] turned out to be 103%; in assay [3] it was 118%. In assay [4], the fluorescence slope is -0.488 (inactive). Moreover, the NADPH fluorescence slope in assay [5] was -4.5e-05 (inactive). Also, the slope in assay [6] was 0.00573 (inactive).

In the case of `C=CCN1C(=O)C2(c3ccccc31)C1CCCC=C1C(C#N)=C(N)C2(C#N)C#N` (centres undefined), the cell count in assay [1] came to 752. Also, the inhibition is -19.9% (inactive) in assay [1], 41% (inactive) in assay [3], -7.36% (inactive) in assay [7] and -8.22% (inactive) in assay [8]. Besides, the inhibition of aggregation in assay [2] is 10.4% (inactive). The nuclei count in assay [2] amounted to 110%; in assay [3], 101%. In assay [4], the fluorescence slope was -0.559 (inactive). For the same molecule, in assay [5], the NADPH fluorescence slope is -8.6e-06 (inactive). Besides, in assay [6], the slope was 0.00492 (inactive).

For `Cc1cnn(Cc2ccccc2)c1N`, the cell count in assay [1] came to 638. The inhibition in assay [1] was 2.3% (inactive); in assay [3], 25.6% (inactive); in assay [7], 14.7% (inactive); in assay [8] it was 21.3% (inactive). Moreover, in assay [2], the inhibition of aggregation is -4.6% (inactive). The nuclei count stood at 105% in assay [2] and 100% in assay [3]. Also, the fluorescence slope in assay [4] was -0.6 (inactive). The NADPH fluorescence slope in assay [5] was -3.5e-05 (inactive). Also, the slope in assay [6] is 0.00669 (inactive).

On to `Cc1ccc(Br)cc1S(=O)(=O)N1CCN(c2ccccc2)CC1`, for which, in assay [1], the cell count was determined as 391. The inhibition in assay [1] was -2.2% (inactive); in assay [3] it was -51.5% (inactive); in assay [7], 5.17% (inactive); in assay [8] it was 31.3% (inactive). The inhibition of aggregation in assay [2] is -16% (inactive). Besides, the figures for the nuclei count in assay [2] and in assay [3] were 108% and 129%, respectively. Besides, the fluorescence slope in assay [4] is -0.463 (inactive). For the same molecule, in assay [5], the NADPH fluorescence slope was -1.8e-05 (inactive). The slope in assay [6] was 0.0036 (inactive).

Take `Nc1nc(NCc2ccco2)nn1-c1ccccc1`: the cell count in assay [1] is 335. In addition, the inhibition in assay [1] is -14.2% (inactive); in assay [3], 5.3% (inactive); in assay [7], 7.08% (inactive); in assay [8] it was -10.7% (inactive). Further, the inhibition of aggregation in assay [2] was -22.2% (inactive). For the same molecule, the nuclei count was determined as 112% in assay [2] and 93.7% in assay [3]. In addition, in assay [4], the fluorescence slope was -0.402 (inactive). For the same molecule, in assay [5], the NADPH fluorescence slope is -8.1e-05 (inactive). Further, in assay [6], the slope was 0.00567 (inactive).

On to `COc1ccc(C2CC(c3ccccc3)Nc3nc(NC(=O)c4cccs4)nn32)cc1` (centres undefined), for which, in assay [1], the cell count was found to be 413. The inhibition in assay [1] was 1.4% (inactive); in assay [3], -156% (inactive); in assay [7] it was 18.4% (inactive); in assay [8], 25.3% (inactive). For the same molecule, in assay [2], the inhibition of aggregation was -6.8% (inactive). In addition, the nuclei count in assay [2] stood at 102%; in assay [3] it was 112%. Further, in assay [4], the fluorescence slope was -0.372 (inactive). Also, the NADPH fluorescence slope in assay [5] is -7.5e-05 (inactive). In addition, in assay [6], the slope is 0.00554 (inactive).

For the molecule `O=C(OCCN1C(=O)c2ccccc2C1=O)c1ccc(S(=O)(=O)N2CCCCCC2)cc1`, in assay [1], the cell count was found to be 390. The inhibition was -9.2% (inactive) in assay [1], -10.3% (inactive) in assay [3], 19.6% (inactive) in assay [7] and 12.1% (inactive) in assay [8]. Besides, in assay [2], the inhibition of aggregation is -7.2% (inactive). Besides, the figures for the nuclei count in assay [2] and in assay [3] were 95.1% and 108%, respectively. For the same molecule, in assay [4], the fluorescence slope is -0.605 (inactive). Moreover, the NADPH fluorescence slope in assay [5] is -2.9e-05 (inactive). For the same molecule, the slope in assay [6] is 0.00625 (inactive).

Regarding `COCCOC(=O)c1[nH]c2c(c1C)C(=O)CC(c1ccc(N(C)C)cc1)C2` (centres undefined), the cell count in assay [1] came to 342. Also, the inhibition in assay [1] was -4.6% (inactive); in assay [3], 21.3% (inactive); in assay [7], -15.6% (inactive); in assay [8], -26.9% (inactive). The inhibition of aggregation in assay [2] was -19% (inactive). Moreover, the values for the nuclei count in assay [2] and in assay [3] were 105% and 83.3%, respectively. For the same molecule, the fluorescence slope in assay [4] was -0.534 (inactive). In assay [5], the NADPH fluorescence slope is 1.4e-05 (inactive). For the same molecule, in assay [6], the slope is 0.00456 (inactive).
